# Laboratory results as given in PubChem BioAssay (NCI).
# The panel holds about 83,000 compounds, 20% with a hit somewhere; the sample as a whole holds those more often.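 Note: values are percent growth. 100 is the growth of untreated cells, values between 100 and 0 indicate rising inhibition; between -100 and 0 indicates cell death.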 The source made the active and inactive calls. The calls were made as follows: active = growth percent below 10; inactive = the rest.
# System: SF-295 CNS
# Test: NCI-60 one-dose screen, 48 h (100 = growth as untreated, 0 = no growth, -100 = all killed)
# Details: 10 µM unless noted
row,SMILES,growth
1,CC1(C)NCCC[C@]2(C)[C@H]3CC=C4[C@@H]5C[C@](C)(COC(=O)c6ccccc6C(=O)O)CC[C@]5(C)CC[C@@]4(C)[C@]3(C)CC[C@@H]12,60.3% (inactive)
2,COc1ccccc1Nc1nnc(COc2ccc(CNC(=O)CCCC/C=C/C(C)C)cc2OC)o1,88.8% (inactive)
3,CCCCCCCCCCCCCCCCC(=O)O.CCCCCCCCCCCCCCCCCC(=O)O.CCCCCCCCCCCCCCCCCC(=O)O.CCCCCCCCCCCCCCCCCC(=O)O.CCCCCCCCCCCCCCCCCC(=O)O.CO[CH-]OC12COC1CC(O)C1(C)C(O)C(OC(C)O)C3=C(C)C(OC(=O)C(O)C([NH-])c4ccccc4)CC(O)(C(OC(=O)c4ccccc4)C21)C3(C)C.[Cu+].[Zn].[Zn].[Zn].[Zn].[Zn] (stereo not given),16.5% (inactive)
4,Cc1c(CN(C)C)cc(C(C)C)cc1C(C)C,116% (inactive)
5,COC1=C(OC)C(=O)c2ccccc2C1=O,108% (inactive)
6,COc1ccc(C(=O)CN2C(=O)NC(c3ccccc3)(c3ccccc3)C2=O)cc1,98.8% (inactive)
7,CCNc1nnc(COc2ccc(CNC(=O)CCCC/C=C/C(C)C)cc2OC)o1,97.1% (inactive)
8,CCS(=O)(=O)OCCO[C@H]1Cc2cc3ccc(=O)oc3cc2OC1(C)C,101% (inactive)
9,CC(C)OC(=O)[C@H](C)N[P@@](=O)(OC[C@@]1(C)O[C@@H](n2cc(F)c(N)nc2=O)C[C@@H]1O[P@](=O)(N[C@@H](C)C(=O)OC(C)C)Oc1ccccc1)Oc1ccccc1,103% (inactive)
10,CC[C@@H](C)/C=C(C)/C=C/C(=O)c1c(O)c(-c2ccc(OC(=O)[C@@]34CC[C@@](C)(C(=O)O3)C4(C)C)cc2)cn(O)c1=O,-9.51% (active)
11,C=C1CCC2C3(C)COC(c4ccccc4)OC3CCC2(C)C1C/C=C1/C(=O)OCC1O (stereo not given),87.6% (inactive)
12,COc1cc(-c2nc(/C=C3/C(=O)Nc4ccccc43)c3ccccn23)cc(OC)c1OC,92% (inactive)
13,Cc1cc(CSc2ccc(Cl)cc2)ccc1N,101% (inactive)
14,O=C(/C=C1\C(=O)N(Cc2ccccc2)c2ccccc21)c1ccc(OCCN2CCCCC2)cc1,85.6% (inactive)
15,COc1ccc(/C=C2\CCCC3=C2N=C2SC=NN2C3c2ccc(OC)c(OC)c2)cc1OC (stereo not given),46.1% (inactive)
16,CC1(c2ccc(Br)cc2)NC(=O)NC1=O (stereo not given),110% (inactive)
17,O=C1C(Cl)=C(SC2=NCCN2)C(=O)c2ccccc21,106% (inactive)
18,Cc1ccc(C(=O)NN)cc1,111% (inactive)

row,SMILES,growth
1,O=S(=O)(O)c1ccc2c(c1)Sc1cc(S(=O)(=O)O)ccc1O2,103% (inactive)
2,NNC(=S)N1N=C(c2cc3ccccc3o2)CC1c1c[nH]c2ccccc12 (stereo not given),38.9% (inactive)
3,O=C(O)c1occ(Cl)c1Cl,101% (inactive)
4,Cc1nnc(-c2cc3c(ccc4ccccc43)oc2=O)c2cn(-c3ccc(Cl)cc3)nc12,95.9% (inactive)
5,O=C(/C=C/c1c[nH]c2ccccc12)c1cc2ccccc2o1,91% (inactive)
6,C=CCN(C)C,103% (inactive)
7,Cc1c(C(N)=O)sc2c1c(=O)n(Cc1ccccc1)c1nnc(S(C)(=O)=O)n21,89.4% (inactive)
8,COc1ccc(/C=C2\SC(=O)N(Cc3cc(=O)oc4ccc(OC)cc34)C2=O)cc1,82.7% (inactive)
9,CCCCCC(=C/c1ccccc1)/C=N/N=C(N)N,-64.3% (active)
10,CC1(C)Oc2cc3oc(=O)ccc3cc2C[C@@H]1OCCOS(=O)(=O)c1ccc(C#N)cc1,87.7% (inactive)
11,CC1=C[C@@H]2c3c(c(O)c(O)c4oc5cc(O)cc(O)c5c(=O)c34)[C@@H](c3cc(O)c(O)c4oc5cc(O)cc(O)c5c(=O)c34)[C@@H]2C(C)(C)C1,-26.7% (active)
12,C=C(C)[C@@H]1CC[C@]2(COC(=O)c3ccccc3C(=O)O)CC[C@]3(C)[C@H](CC[C@@H]4[C@@]5(C)CCCNC(C)(C)[C@@H]5CC[C@]43C)[C@@H]12,66.6% (inactive)
13,COC(=O)/C=C/c1cc(O)c2oc(-c3ccc(O)c(O)c3)c(C(=O)OC)c2c1,-11.3% (active)
14,COC(=O)Nc1nc2ccc(C(=O)c3ccccc3N(C)C3COC3)cc2[nH]1,14.3% (inactive)
15,COc1ccccc1Cn1cc2c(c1)-c1oncc1CC2,-28.8% (active)
16,CC([C@H]1CC=C2C3CCC4=C[C@@H](N(C)C)CC[C@]4(C)C3CC[C@@]21C)N(C)C (stereo not given in full),-86.8% (active)
17,O=C1c2ccccc2CCc2ccccc21,76.8% (inactive)
